# In PubChem BioAssay AID1159606 (Sanford-Burnham Center for Chemical Genomics, 2016):
# The campaign covered roughly 360,000 compounds. About 7,300 (2%) were called active. The sample holds actives, similar compounds and a random draw of the others, so the mix is not that of the screen. No stated cut-off is given here; in the data, active means inhibition above about 50%; inactive means the rest.
# Experiment: blockers of TWEAK-induced Fn14 reporter activity – luciferase reporter cells, uHTS, primary screen (AID 1159606)
# Conditions: TWEAK-stimulated Fn14 reporter cells, luciferase luminescence, 8 h; at 10 µM; hits give high values
row,Structure (SMILES),inhibition
1,CCC1OC(C2CC2)CC2=C1C(=O)OC(C)(C)O2 (stereo not given),6.62% (inactive)
2,CC1CC(C)CN(S(=O)(=O)c2ccc(C(=O)NN3CCOCC3)cc2)C1 (stereo not given),15.8% (inactive)
3,COc1ccc2c(c1)CC[C@@H]1[C@@H]2CC[C@]2(C)C(=O)CC[C@@H]12,-3.91% (inactive)
4,COc1ccccc1C(=O)NC(=S)Nc1ccccc1N1CCCCC1,53.6% (active)
5,CCN(CC)S(=O)(=O)c1cccc(C(=O)NCC(=O)OCC(=O)NCc2ccccc2)c1,0.62% (inactive)
6,CCC1NC(=O)c2cccnc2-n2c1nc1ccc(C)cc1c2=O (stereo not given),-40.1% (inactive)
7,CC(C)C1Cc2[nH][nH]c(=O)c2C(c2ccc(Cl)cc2)O1 (stereo not given),-23.3% (inactive)
8,CCCCNc1c(-c2cccc(Sc3ccc(OC)cc3)c2)nc2ccccn12,53.7% (active)
9,Cc1ccc(CS(=O)(=O)c2ncc(Cl)c(C(=O)Nc3nnc(C)s3)n2)cc1,96.5% (active)
10,O=[N+]([O-])c1cc(Br)c(O)c(/C=N/Nc2nc3ccccc3s2)c1,75.7% (active)
11,O=C1/C(=C\c2ccccc2Cl)SC(=S)N1CCC(=O)N1CCCc2ccccc21,3.74% (inactive)
12,CC(C)(C)c1ccc(Cn2nnc3c(=O)[nH]c(C4CCCN(C(=O)c5ccco5)C4)nc32)cc1 (stereo not given),25.6% (inactive)
13,CC(=O)NC(C(=O)NCC(N)=O)C(C)C (stereo not given),-1.22% (inactive)
14,COc1cc(SC)ccc1C(=O)Nc1nc(C)cs1,102% (active)
15,O=C(CN1C(=O)/C(=C\c2ccc(C(F)(F)F)cc2)Sc2ccccc21)NCc1ccco1,27.1% (inactive)
16,Cc1cc(C)nc(Nc2n[nH]c(-c3ccccc3N)n2)n1,53.5% (active)
17,COc1cc2c(cc1OC)/C(=C/C(=O)c1ccc(NC(C)=O)cc1)NCC2,-11.2% (inactive)
18,COC(=O)c1cc(NC(=O)Cc2ccccc2[N+](=O)[O-])ccc1Cl,-1.56% (inactive)
19,COc1ccc(CCNC(=O)c2c(C)nn(-c3ccccc3)c2Cl)cc1,-12.5% (inactive)
20,CCOC(=O)C1=C(C)N=c2s/c(=C\C(=O)OC)c(=O)n2C1c1ccc(OC)cc1 (stereo not given),87.1% (active)

row,Structure (SMILES),inhibition
1,CC(=O)Oc1ccc(Cn2c(C)c(C(=O)NCc3ccc(C#N)cc3)sc2=O)cc1,-2.94% (inactive)
2,Nc1nnnn1/N=C/c1cc([N+](=O)[O-])ccc1O,-1.63% (inactive)
3,Cc1cc(C)cc(OCC(=O)O/N=C(\N)Cc2ccc([N+](=O)[O-])cc2)c1,-9.61% (inactive)
4,O=C(CNC(=O)OCc1ccccc1)Oc1cc2oc(=O)cc(-c3ccccc3)c2cc1Cl,66.8% (active)
5,Cc1ccc(C)c(S(=O)(=O)N(C)c2ccc(OC(=O)C3CCN(C(=O)c4ccc(F)cc4)CC3)cc2)c1,-10.5% (inactive)
6,Cc1nc(N2CCOCC2)c2c(C)c(C(=O)Nc3ccc(C(F)(F)F)cc3)sc2n1,-3.25% (inactive)
7,COC(=O)COc1ccc(S(=O)(=O)N2CCOCC2)cc1,12.7% (inactive)
8,CC1Cc2ccccc2N1S(=O)(=O)c1c(N)n(C)c(=O)n(C)c1=O (stereo not given),-4.11% (inactive)
9,COC(=O)c1ccc(OC(=O)c2nn(C)cc2Cl)c(OC)c1,-9.75% (inactive)
10,CCc1c(C)nc(SCC(=O)NC2CCCC2)[nH]c1=O,15.7% (inactive)
11,FC(F)(F)C1CCCN(c2nsc3ccccc23)C1 (stereo not given),7.5% (inactive)
12,C/C(CC1CC(C)(C)OC1=O)=N/Nc1nc(-c2ccccc2)cs1 (stereo not given),-29.9% (inactive)
13,Cc1c(CCC(=O)O)c(=O)oc2c(C)c(OCc3ccccc3Cl)ccc12,55.7% (active)
14,Cc1ccc(Nc2nc(CSc3nnc(-c4ccncc4)n3-c3ccccc3C)cs2)cc1,74.3% (active)
15,CCCC(C)C(=O)Nc1ccc(NC(C)=O)cc1 (stereo not given),-11.6% (inactive)
16,COc1ccc(S(=O)(=O)N2CCCCC2)cc1NC(=O)COc1ccccc1,22.4% (inactive)
17,CCCc1cc(C(=O)Nc2ccc(C(=O)OC)cc2)cs1,-11.7% (inactive)
18,Cn1c2c(c(=O)n(C)c1=O)C(c1cccc([N+](=O)[O-])c1)Nc1ccccc1O2 (stereo not given),-3.73% (inactive)
19,O=C(COC(=O)CCc1nc2ccccc2c(=O)[nH]1)Nc1ccc(N2CCOCC2)cc1,-0.73% (inactive)
20,CCCCc1cc(=O)oc2c(C)c(OCC(=O)N3CCC(C(N)=O)CC3)ccc12,-5.28% (inactive)

row,Structure (SMILES),inhibition
1,Fc1ccc2[nH]c3c(N4CCSCC4)ncnc3c2c1,77.1% (active)
2,CCC1(c2ccccc2)NC(=O)N(CC(=O)c2ccc3c(c2)OCO3)C1=O (stereo not given),1.98% (inactive)
3,CCn1c(SCC(=O)Nc2nc(C)cs2)nnc1C(C)NC(=O)c1ccccc1 (stereo not given),-0.58% (inactive)
4,CCN(CC)CCOc1ccc2c(c1)C(=NNC(=O)c1ccccn1)c1cc(OCCN(CC)CC)ccc1-2,-85.7% (inactive)
5,COc1ccc(-c2cc(C(=O)N(C)Cc3ccc(OC)c(OC)c3OC)c3ccccc3n2)cc1OC,19.7% (inactive)
6,CCC(C)NCC(=O)Nc1ccc([N+](=O)[O-])cc1C(=O)Nc1ccccc1F (stereo not given),3.23% (inactive)
7,O=C(N/N=C/c1ccccn1)c1cccc(NC(=O)c2ccc(Cl)cc2)c1,9.71% (inactive)
8,CC(OC(=O)CNC(=O)c1ccc(Cl)c([N+](=O)[O-])c1)C(=O)NCc1ccco1 (stereo not given),-16.1% (inactive)
9,CCOC(=O)Cc1ncccc1C(=O)Nc1ccc(OC(F)(F)F)cc1,-7.78% (inactive)
10,O=C(O)Cc1ccc(NCc2ccccc2Cl)cc1,22.4% (inactive)
11,CCCn1c(N)c(C(=O)CSc2nnc(Cc3cccs3)n2C2CC2)c(=O)[nH]c1=O,-4.97% (inactive)
12,CC[C@@H]1Cc2cc(O)ccc2C2=C1c1ccc(O)cc1C[C@H]2CC,77% (active)
13,O=C1Nc2ccccc2NC(c2ccc3c(c2)OCO3)=C1N(Cc1ccc(F)cc1)C(=O)c1ccco1,9.28% (inactive)
14,Cc1ccc(NC(=O)c2cc([N+](=O)[O-])ccc2Cl)c(O)c1,2.69% (inactive)
15,C=CCSc1nnc2c(n1)-c1cccc3cccc-2c13,-43.7% (inactive)
16,CCCCNC(=O)C[C@@H]1C[C@@]2(C(=O)OCC)CCC=C2N(Cc2ccco2)C1=O,11% (inactive)
17,Cc1ccnc(SCCn2c(N(C)Cc3ccccc3)nc3c2c(=O)n(C)c(=O)n3C)n1,-11.8% (inactive)
18,O=C(Nc1ccccc1Cl)O/N=C(/c1ccccc1)c1ccccn1,60.2% (active)
19,N#Cc1c(-c2cccs2)nc(SCC(=O)c2ccc(Br)cc2)[nH]c1=O,-12.4% (inactive)
20,C(=C\c1ccccc1)/CSc1nnc(-c2cccnc2)n1Cc1ccco1,-6.4% (inactive)
